From the supplement of paper PMC8975748
Structures can show the parent of a compound that is named as a salt. ± gives the standard deviation of the averaged measurements.

Columns and labels:
[1] = test system: Saccharomyces cerevisiae BY4741 SeMeCo community; assay: mean cell size (pixel area) (pixels); higher = larger cells; conditions: 10 µM; 24 h; SM minimal medium
Method in brief: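 Yeast cells were fixed with paraformaldehyde, imaged by automated confocal microscopy and analysed in Harmony to obtain mean cell pixel area per well. They came from a four-plasmid fluorescent Saccharomyces cerevisiae BY4741 community, each plasmid complementing one auxotrophy and carrying a fluorescent marker. Before imaging, 70 µl of culture at OD600 = 0.3 was incubated for 24 h in SM medium in 384-well plates predosed acoustically with drug (final 10 µM). Values are means of 3 replicates. Same SeMeCo high-content imaging drug screen: Selleck FDA-approved drugs at 10 µM, 24 h in SM medium, 384-well plates, 3 replicates.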

[2] = test system: Saccharomyces cerevisiae BY4741 SeMeCo community; assay: z-score of prototroph abundance vs DMSO median; higher = larger share of this subpopulation than in DMSO controls; conditions: 10 µM; 24 h; SM minimal medium; subpopulation (auxotrophy): Prototroph
Method in brief: (§1)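 A community of Saccharomyces cerevisiae BY4741 was built from four plasmids that each restored one auxotrophy and encoded a distinct fluorescent protein. Pre-grown overnight to OD600 1.0 and diluted to 0.3, it was dispensed at 70 µl into 384-well plates acoustically predosed with library drugs for a final 10 µM, and grown 24 h in minimal SM medium. Cells were then paraformaldehyde-fixed and imaged by automated confocal microscopy. Thresholds and autofluorescence correction came from single-auxotroph fluorescent strains, and each subpopulation's abundance was scored as a z-score relative to the vehicle-well median.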

[3] = test system: Saccharomyces cerevisiae BY4741 SeMeCo community; assay: z-score of subpopulation abundance vs DMSO median, subpopulation auxotrophic for M; higher = larger share of this subpopulation than in DMSO controls; conditions: 10 µM; 24 h; SM minimal medium; subpopulation (auxotrophy): M
Method in brief: as §1

[4] = test system: Saccharomyces cerevisiae BY4741 SeMeCo community; assay: z-score of subpopulation abundance vs DMSO median, subpopulation auxotrophic for L; higher = larger share of this subpopulation than in DMSO controls; conditions: 10 µM; 24 h; SM minimal medium; subpopulation (auxotrophy): L
Method in brief: as §1

[5] = test system: Saccharomyces cerevisiae BY4741 SeMeCo community; assay: z-score of subpopulation abundance vs DMSO median, subpopulation auxotrophic for U; higher = larger share of this subpopulation than in DMSO controls; conditions: 10 µM; 24 h; SM minimal medium; subpopulation (auxotrophy): U
Method in brief: as §1

[6] = test system: Saccharomyces cerevisiae BY4741 SeMeCo community; assay: z-score of subpopulation abundance vs DMSO median, subpopulation auxotrophic for H; higher = larger share of this subpopulation than in DMSO controls; conditions: 10 µM; 24 h; SM minimal medium; subpopulation (auxotrophy): H
Method in brief: as §1

[7] = test system: Saccharomyces cerevisiae BY4741 SeMeCo community; assay: z-score of subpopulation abundance vs DMSO median, subpopulation auxotrophic for LM; higher = larger share of this subpopulation than in DMSO controls; conditions: 10 µM; 24 h; SM minimal medium; subpopulation (auxotrophy): LM
Method in brief: as §1

[8] = test system: Saccharomyces cerevisiae BY4741 SeMeCo community; assay: z-score of subpopulation abundance vs DMSO median, subpopulation auxotrophic for HU; higher = larger share of this subpopulation than in DMSO controls; conditions: 10 µM; 24 h; SM minimal medium; subpopulation (auxotrophy): HU
Method in brief: as §1

[9] = test system: Saccharomyces cerevisiae BY4741 SeMeCo community; assay: z-score of subpopulation abundance vs DMSO median, subpopulation auxotrophic for UM; higher = larger share of this subpopulation than in DMSO controls; conditions: 10 µM; 24 h; SM minimal medium; subpopulation (auxotrophy): UM
Method in brief: as §1

[10] = test system: Saccharomyces cerevisiae BY4741 SeMeCo community; assay: z-score of subpopulation abundance vs DMSO median, subpopulation auxotrophic for HL; higher = larger share of this subpopulation than in DMSO controls; conditions: 10 µM; 24 h; SM minimal medium; subpopulation (auxotrophy): HL
Method in brief: as §1

[11] = test system: Saccharomyces cerevisiae BY4741 SeMeCo community; assay: z-score of subpopulation abundance vs DMSO median, subpopulation auxotrophic for HLU; higher = larger share of this subpopulation than in DMSO controls; conditions: 10 µM; 24 h; SM minimal medium; subpopulation (auxotrophy): HLU
Method in brief: as §1

[12] = test system: Saccharomyces cerevisiae BY4741 SeMeCo community; assay: z-score of subpopulation abundance vs DMSO median, subpopulation auxotrophic for HLM; higher = larger share of this subpopulation than in DMSO controls; conditions: 10 µM; 24 h; SM minimal medium; subpopulation (auxotrophy): HLM
Method in brief: as §1

[13] = test system: Saccharomyces cerevisiae BY4741 SeMeCo community; assay: z-score of subpopulation abundance vs DMSO median, subpopulation auxotrophic for HUM; higher = larger share of this subpopulation than in DMSO controls; conditions: 10 µM; 24 h; SM minimal medium; subpopulation (auxotrophy): HUM
Method in brief: as §1

[14] = test system: Saccharomyces cerevisiae BY4741 SeMeCo community; assay: z-score of subpopulation abundance vs DMSO median, subpopulation auxotrophic for HLUM; higher = larger share of this subpopulation than in DMSO controls; conditions: 10 µM; 24 h; SM minimal medium; subpopulation (auxotrophy): HLUM
Method in brief: as §1

[15] = test system: Saccharomyces cerevisiae BY4741 SeMeCo community; assay: z-score of subpopulation abundance vs DMSO median, subpopulation auxotrophic for LUM; higher = larger share of this subpopulation than in DMSO controls; conditions: 10 µM; 24 h; SM minimal medium; subpopulation (auxotrophy): LUM
Method in brief: as §1

[16] = test system: Saccharomyces cerevisiae BY4741 SeMeCo community; assay: z-score of subpopulation abundance vs DMSO median, subpopulation auxotrophic for HM; higher = larger share of this subpopulation than in DMSO controls; conditions: 10 µM; 24 h; SM minimal medium; subpopulation (auxotrophy): HM
Method in brief: as §1

SMILES | mean cell size [1] | z-score of prototroph abundance [2] | z-score of subpopulation abundance [3] | z-score of subpopulation abundance [4] | z-score of subpopulation abundance [5] | z-score of subpopulation abundance [6] | z-score of subpopulation abundance [7] | z-score of subpopulation abundance [8] | z-score of subpopulation abundance [9] | z-score of subpopulation abundance [10] | z-score of subpopulation abundance [11] | z-score of subpopulation abundance [12] | z-score of subpopulation abundance [13] | z-score of subpopulation abundance [14] | z-score of subpopulation abundance [15] | z-score of subpopulation abundance [16]
CS(=O)(=O)c1ccc([C@@H](O)[C@@H](CF)NC(=O)C(Cl)Cl)cc1 [Florfenicol] | 12.4 ± 0.26 | 0.5 | -1.1 | -0.16 | 0.29 | -0.98 | -0.75 | 0 | -0.38 | -0.56 | -0.45 | -0.4 | -0.98 | -0.14 | – | –
CCCCOc1ccc(C(=O)CCN2CCCCC2)cc1 [Dyclonine HCl] | 12.2 ± 0.23 | 0.35 | 0.29 | 0.13 | -0.57 | -0.1 | 0.14 | – | -0.42 | -0.74 | -0.26 | -0.52 | – | – | -0.27 | –
C#C[C@]1(O)CC[C@H]2[C@@H]3CCC4=CC(=O)CC[C@@H]4[C@H]3CC[C@@]21CC [Levonorgestrel] | 12.4 ± 0.16 | 0.69 | -0.18 | -0.24 | 0.3 | -0.72 | -0.89 | -0.13 | -0.13 | -0.95 | 0.05 | -0.96 | -0.08 | -0.86 | -0.68 | –
Cc1nnc(NS(=O)(=O)c2ccc(N)cc2)s1 [Sulfamethizole] | 12.3 ± 0.23 | 0.97 | -0.46 | 0.65 | -0.15 | -1.02 | -0.01 | – | -0.65 | – | -1.06 | -0.87 | -0.98 | -0.49 | -0.52 | –
C#C[C@]1(O)CC[C@H]2[C@@H]3CCC4=Cc5oncc5C[C@]4(C)[C@H]3CC[C@@]21C [Danazol] | 12.2 ± 0.23 | 0 | -0.89 | -0.15 | 0.53 | – | 0.04 | – | 0.52 | -0.13 | -0.45 | -0.39 | 0.74 | -0.4 | 0.22 | -0.49
CN(C)CCCN1c2ccccc2CCc2ccc(Cl)cc21 [Clomipramine HCl] | – | -0.93 | 0.54 | -0.45 | – | -0.49 | -0.41 | 0.31 | 0.93 | -0.45 | -0.16 | 0.29 | 1.2 | 1.45 | – | 0.1
CCc1nn(CCCN2CCN(c3cccc(Cl)c3)CC2)c(=O)n1CCOc1ccccc1 [Nefazodone hydrochloride] | 12.38 ± 0.1 | -1.27 | -0.42 | 0.67 | -0.01 | 2.06 | -0.3 | – | -0.31 | – | 0.16 | 0.6 | -0.23 | 0.44 | 0.49 | 0.55
CC#C[C@]1(O)CC[C@H]2[C@@H]3CCC4=CC(=O)CCC4=C3[C@@H](c3ccc(N(C)C)cc3)C[C@@]21C [Mifepristone] | 12.3 ± 0.19 | – | 0.43 | 1.02 | -0.36 | 1.2 | 0.79 | 0.29 | 0.64 | 1.2 | 0.41 | 0.44 | – | – | 0.67 | 1.66
COc1cc([C@@H]2c3cc4c(cc3[C@@H](O[C@@H]3O[C@@H]5CO[C@@H](C)O[C@H]5[C@H](O)[C@H]3O)[C@H]3COC(=O)[C@H]23)OCO4)cc(OC)c1O [Etoposide] | 12.44 ± 0.11 | -0.82 | 0.21 | 0.2 | 0.39 | 0.15 | – | 0.37 | 0.47 | – | 0.56 | 0.66 | 0.64 | 1.05 | 0.64 | 0.36
CC1=C(C(=O)O)N2C(=O)[C@@H](NC(=O)[C@H](N)c3ccc(O)cc3)[C@H]2SC1 [Cefadroxil hydrate] | 12.1 ± 0.2 | – | -0.99 | -0.28 | – | – | -0.09 | -0.04 | -0.45 | -0.19 | -0.42 | -0.45 | -0.39 | -0.33 | -0.5 | -0.79
NC(=O)[C@@H]1CC[C@@H]2CN1C(=O)N2OS(=O)(=O)O [Avibactam sodium] | 12.68 ± 0.1 | – | 0.79 | 0.6 | 0.13 | -0.62 | 0.78 | – | 0.5 | -0.05 | 0.1 | 0.54 | -0.02 | 1.05 | 0.46 | 0.85
Cc1c(-c2ccc(O)cc2)n(Cc2ccc(OCCN3CCCCCC3)cc2)c2ccc(O)cc12 [Bazedoxifene Acetate] | 12.6 ± 0.073 | -0.23 | 0.99 | -0.2 | -0.25 | 0.29 | -0.35 | -1.12 | 0.36 | – | 0.21 | – | -0.26 | -0.3 | 0.65 | 0.8
Oc1cccc(O)c1 [Resorcinol] | 12.4 ± 0.22 | 0.94 | -0.66 | -0.23 | 0.1 | -0.05 | -0.4 | -0.64 | -0.77 | -0.43 | 0 | -0.64 | -0.96 | – | -0.89 | -0.29
C[C@H]1COc2c(C3(N)CC3)c(F)cc3c(=O)c(C(=O)O)cn1c23 [Pazufloxacin mesylate] | 12.5 ± 0.28 | -0.35 | -0.46 | – | – | 0.02 | -0.18 | 0.48 | -0.02 | -0.07 | 1.38 | -0.08 | -0.08 | 0.08 | -0.3 | -0.36
Nc1ccc(S(=O)(=O)Nc2ccnn2-c2ccccc2)cc1 [Sulfaphenazole] | – | 0.15 | 0.25 | 0.58 | 0.18 | – | -0.2 | -0.47 | 0 | -0.02 | -0.27 | – | -0.72 | 0.07 | -0.28 | -0.42
